# Assay results taken from paper PMC7862700, “An all-to-all approach to the identification of sequence-specific readers for epigenetic DNA modifications on cytosine”.
# Assays:
# Experiment in all cases: DAPPL (digital affinity profiling via proximity ligation, sequencing); 10 mM Tris-HCl pH 7.5, 50 mM NaCl, 1 mM DTT, 4% glycerol, room temperature, 30 min; GST-TFs on glutathione beads, 16-mer random dsDNA library, 0.1% formaldehyde crosslink after washing; high values mean tight binding
# [1] = target: T1, FEV (Homo sapiens, UniProt Q99581 1-238); settings: protein: recombinant; tags: N-terminal GST; dsDNA, one strand shown
# T1 sequence: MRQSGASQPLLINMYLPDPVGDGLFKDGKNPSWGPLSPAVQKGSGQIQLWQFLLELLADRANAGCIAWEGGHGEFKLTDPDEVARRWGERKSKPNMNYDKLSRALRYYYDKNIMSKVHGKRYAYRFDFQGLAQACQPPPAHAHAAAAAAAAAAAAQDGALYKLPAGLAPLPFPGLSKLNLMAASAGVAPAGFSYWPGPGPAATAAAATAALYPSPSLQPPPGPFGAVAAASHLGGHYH
# In short: (§1)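 Binding signal is defined as a hexamer's read frequency for one factor over its frequency for the tag-only sample. To obtain reads, GST-fused human transcription factors were expressed in yeast, captured on glutathione beads, barcoded with DNA and pooled with that sample. Pools met 200 nmole of a 16-mer random double-stranded DNA library in Tris/NaCl/DTT/glycerol buffer for 30 min at room temperature before washing, 0.1% formaldehyde crosslinking, proximity ligation (BsaI/T4 ligase, 1 h, 37 °C), PCR and Illumina NextSeq500 sequencing.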
# [2] = target: ETV5 (Homo sapiens, UniProt P41161 1-510); settings: protein: recombinant; tags: N-terminal GST; dsDNA, one strand shown
# In short: as §1
# [3] = target: HSF1 (Homo sapiens, UniProt Q00613 1-529); settings: protein: recombinant; tags: N-terminal GST; chain copies: 3; dsDNA, one strand shown
# In short: as §1
# [4] = target: T2, SPIC (Homo sapiens, UniProt Q8N5J4 1-248); settings: protein: recombinant; tags: N-terminal GST; dsDNA, one strand shown
# T2 sequence: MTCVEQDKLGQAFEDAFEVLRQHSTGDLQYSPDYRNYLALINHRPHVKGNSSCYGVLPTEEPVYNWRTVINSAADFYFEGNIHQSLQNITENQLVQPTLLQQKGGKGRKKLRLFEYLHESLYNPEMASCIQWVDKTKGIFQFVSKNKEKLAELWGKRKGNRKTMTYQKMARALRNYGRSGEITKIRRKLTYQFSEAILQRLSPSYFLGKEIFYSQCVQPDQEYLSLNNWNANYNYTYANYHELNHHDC
# In short: as §1
# [5] = target: ELF4 (Homo sapiens, UniProt Q99607 1-663); settings: protein: recombinant; tags: N-terminal GST; dsDNA, one strand shown
# In short: as §1
# [6] = target: T3, ELK4 (Homo sapiens, UniProt P28324-2 1-405); settings: protein: recombinant; tags: N-terminal GST; dsDNA, one strand shown
# T3 sequence: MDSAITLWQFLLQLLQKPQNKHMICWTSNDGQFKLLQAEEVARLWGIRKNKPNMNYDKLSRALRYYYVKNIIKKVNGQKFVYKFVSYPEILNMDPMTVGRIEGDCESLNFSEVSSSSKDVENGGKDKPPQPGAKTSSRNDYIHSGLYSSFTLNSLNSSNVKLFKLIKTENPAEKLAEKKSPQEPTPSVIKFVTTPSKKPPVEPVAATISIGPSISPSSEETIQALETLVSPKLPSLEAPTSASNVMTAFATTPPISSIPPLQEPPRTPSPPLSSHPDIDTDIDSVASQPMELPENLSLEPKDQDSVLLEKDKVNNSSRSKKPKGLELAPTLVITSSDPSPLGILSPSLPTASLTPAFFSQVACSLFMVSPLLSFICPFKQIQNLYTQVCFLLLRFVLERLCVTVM
# In short: as §1
# [7] = target: T4, ETV2 (Homo sapiens, UniProt O00321 1-342); settings: protein: recombinant; tags: N-terminal GST; dsDNA, one strand shown
# T4 sequence: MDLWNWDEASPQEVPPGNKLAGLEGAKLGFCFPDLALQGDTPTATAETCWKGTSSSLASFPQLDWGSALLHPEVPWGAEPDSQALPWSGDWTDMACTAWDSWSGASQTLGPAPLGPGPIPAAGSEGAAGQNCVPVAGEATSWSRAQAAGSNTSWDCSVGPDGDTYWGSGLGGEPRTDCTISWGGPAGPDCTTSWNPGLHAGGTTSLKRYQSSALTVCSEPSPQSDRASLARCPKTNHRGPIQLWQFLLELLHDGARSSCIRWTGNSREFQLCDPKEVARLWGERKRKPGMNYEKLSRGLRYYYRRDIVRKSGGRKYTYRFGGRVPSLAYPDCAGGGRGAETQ
# In short: as §1
# [8] = target: T5, ELF3 (Homo sapiens, UniProt P78545 1-371); settings: protein: recombinant; tags: N-terminal GST; dsDNA, one strand shown
# T5 sequence: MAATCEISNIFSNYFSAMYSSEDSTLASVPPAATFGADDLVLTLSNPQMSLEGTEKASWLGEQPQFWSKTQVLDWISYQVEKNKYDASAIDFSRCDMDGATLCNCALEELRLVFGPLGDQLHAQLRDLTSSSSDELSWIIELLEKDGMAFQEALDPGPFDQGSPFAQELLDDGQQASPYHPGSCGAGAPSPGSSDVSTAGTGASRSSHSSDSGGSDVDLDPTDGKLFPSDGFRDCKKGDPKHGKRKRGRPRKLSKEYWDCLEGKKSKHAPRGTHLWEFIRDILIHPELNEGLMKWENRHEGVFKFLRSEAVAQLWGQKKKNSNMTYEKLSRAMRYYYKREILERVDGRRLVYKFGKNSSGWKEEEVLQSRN
# In short: as §1
# [9] = target: CRX (Homo sapiens, UniProt O43186 1-299); settings: protein: recombinant; tags: N-terminal GST; dsDNA, one strand shown
# In short: as §1
# [10] = target: ETV1 (Homo sapiens, UniProt P50549 1-477); settings: protein: recombinant; tags: N-terminal GST; dsDNA, one strand shown
# In short: as §1
# [11] = target: T6, ERF (Homo sapiens, UniProt P50548 1-548); settings: protein: recombinant; tags: N-terminal GST; dsDNA, one strand shown
# T6 sequence: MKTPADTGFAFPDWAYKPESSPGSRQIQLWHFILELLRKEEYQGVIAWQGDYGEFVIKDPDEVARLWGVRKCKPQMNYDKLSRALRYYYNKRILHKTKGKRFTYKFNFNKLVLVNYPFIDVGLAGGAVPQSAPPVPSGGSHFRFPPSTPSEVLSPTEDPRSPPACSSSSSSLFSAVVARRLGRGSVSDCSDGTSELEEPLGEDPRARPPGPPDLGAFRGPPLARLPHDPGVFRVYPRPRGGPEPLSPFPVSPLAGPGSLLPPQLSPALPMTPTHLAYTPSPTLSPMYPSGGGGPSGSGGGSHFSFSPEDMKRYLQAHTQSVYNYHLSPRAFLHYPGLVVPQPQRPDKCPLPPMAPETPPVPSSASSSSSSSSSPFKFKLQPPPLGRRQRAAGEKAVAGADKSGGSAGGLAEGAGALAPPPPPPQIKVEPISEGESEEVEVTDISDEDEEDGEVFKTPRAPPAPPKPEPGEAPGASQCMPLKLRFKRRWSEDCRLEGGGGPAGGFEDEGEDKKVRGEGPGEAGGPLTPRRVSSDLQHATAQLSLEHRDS
# In short: as §1
# [12] = target: T7, ETV3L (Homo sapiens, UniProt Q6ZN32 1-361); settings: protein: recombinant; tags: N-terminal GST; dsDNA, one strand shown
# T7 sequence: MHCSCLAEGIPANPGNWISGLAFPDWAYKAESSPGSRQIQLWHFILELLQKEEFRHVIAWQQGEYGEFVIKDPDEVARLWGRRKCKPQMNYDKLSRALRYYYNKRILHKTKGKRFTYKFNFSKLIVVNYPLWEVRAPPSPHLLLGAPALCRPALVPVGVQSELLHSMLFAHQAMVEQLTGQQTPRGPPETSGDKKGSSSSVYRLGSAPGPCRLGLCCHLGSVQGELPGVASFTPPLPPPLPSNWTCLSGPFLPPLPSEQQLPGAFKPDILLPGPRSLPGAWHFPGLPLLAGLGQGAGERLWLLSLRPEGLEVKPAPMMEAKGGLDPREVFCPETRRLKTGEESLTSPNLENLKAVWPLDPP
# In short: as §1
# [13] = target: T8, ETS2 (Homo sapiens, UniProt P15036 1-469); settings: protein: recombinant; tags: N-terminal GST; dsDNA, one strand shown
# T8 sequence: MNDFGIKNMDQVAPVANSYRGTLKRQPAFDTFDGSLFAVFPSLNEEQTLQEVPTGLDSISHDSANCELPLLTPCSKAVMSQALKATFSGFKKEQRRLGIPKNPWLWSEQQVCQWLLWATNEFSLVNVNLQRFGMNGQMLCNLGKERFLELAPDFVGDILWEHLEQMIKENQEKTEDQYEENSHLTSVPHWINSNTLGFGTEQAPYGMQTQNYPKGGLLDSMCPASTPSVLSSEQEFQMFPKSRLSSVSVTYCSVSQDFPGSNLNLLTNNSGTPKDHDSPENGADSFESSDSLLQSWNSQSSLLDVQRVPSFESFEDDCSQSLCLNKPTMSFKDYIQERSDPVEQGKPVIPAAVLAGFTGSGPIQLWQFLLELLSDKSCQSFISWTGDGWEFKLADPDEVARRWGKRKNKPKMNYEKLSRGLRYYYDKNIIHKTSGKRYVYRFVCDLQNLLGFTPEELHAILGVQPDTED
# In short: as §1
# [14] = target: T9, SPDEF (Homo sapiens, UniProt O95238 1-335); settings: protein: recombinant; tags: N-terminal GST; dsDNA, one strand shown
# T9 sequence: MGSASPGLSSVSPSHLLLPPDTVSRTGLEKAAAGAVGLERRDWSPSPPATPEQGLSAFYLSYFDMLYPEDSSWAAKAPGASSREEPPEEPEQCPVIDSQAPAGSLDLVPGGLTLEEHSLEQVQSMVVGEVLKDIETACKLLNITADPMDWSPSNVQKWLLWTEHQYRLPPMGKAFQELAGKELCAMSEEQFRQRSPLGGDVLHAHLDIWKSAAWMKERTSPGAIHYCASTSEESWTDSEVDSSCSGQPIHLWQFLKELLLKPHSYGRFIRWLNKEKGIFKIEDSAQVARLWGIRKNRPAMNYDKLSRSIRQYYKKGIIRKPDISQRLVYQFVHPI
# In short: as §1
# [15] = target: T10, ETV7 (Homo sapiens, UniProt Q9Y603 1-341); settings: protein: recombinant; tags: N-terminal GST; dsDNA, one strand shown
# T10 sequence: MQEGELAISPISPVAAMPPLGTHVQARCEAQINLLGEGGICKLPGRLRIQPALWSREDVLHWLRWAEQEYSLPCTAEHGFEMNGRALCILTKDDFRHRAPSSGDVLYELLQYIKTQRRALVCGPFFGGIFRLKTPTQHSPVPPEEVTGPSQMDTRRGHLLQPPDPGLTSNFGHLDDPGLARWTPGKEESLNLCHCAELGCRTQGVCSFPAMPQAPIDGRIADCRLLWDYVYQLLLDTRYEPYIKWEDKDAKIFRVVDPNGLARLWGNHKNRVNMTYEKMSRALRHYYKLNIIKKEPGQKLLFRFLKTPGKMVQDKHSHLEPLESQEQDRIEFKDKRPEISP
# In short: as §1
# [16] = target: T11, ELF5 (Homo sapiens, UniProt Q9UKW6-2 1-255); settings: protein: recombinant; tags: N-terminal GST; dsDNA, one strand shown
# T11 sequence: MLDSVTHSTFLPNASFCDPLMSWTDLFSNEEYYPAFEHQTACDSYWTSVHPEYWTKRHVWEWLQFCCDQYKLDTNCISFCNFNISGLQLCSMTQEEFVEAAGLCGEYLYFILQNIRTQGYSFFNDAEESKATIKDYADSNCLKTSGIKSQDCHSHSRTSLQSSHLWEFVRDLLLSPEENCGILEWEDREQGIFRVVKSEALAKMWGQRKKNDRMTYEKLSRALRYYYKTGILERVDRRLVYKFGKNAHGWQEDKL
# In short: as §1
# [17] = target: T12, ETV3 (Homo sapiens, UniProt P41162-2 1-143); settings: protein: recombinant; tags: N-terminal GST; dsDNA, one strand shown
# T12 sequence: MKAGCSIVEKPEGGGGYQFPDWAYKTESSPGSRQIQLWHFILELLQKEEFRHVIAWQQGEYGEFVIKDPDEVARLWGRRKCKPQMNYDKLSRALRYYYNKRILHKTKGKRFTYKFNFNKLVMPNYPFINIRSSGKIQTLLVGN
# In short: as §1
# [18] = target: ETV6 (Homo sapiens, UniProt P41212 1-452); settings: protein: recombinant; tags: N-terminal GST; dsDNA, one strand shown
# In short: as §1
# Sequence of HSF1 (Q00613 whole entry): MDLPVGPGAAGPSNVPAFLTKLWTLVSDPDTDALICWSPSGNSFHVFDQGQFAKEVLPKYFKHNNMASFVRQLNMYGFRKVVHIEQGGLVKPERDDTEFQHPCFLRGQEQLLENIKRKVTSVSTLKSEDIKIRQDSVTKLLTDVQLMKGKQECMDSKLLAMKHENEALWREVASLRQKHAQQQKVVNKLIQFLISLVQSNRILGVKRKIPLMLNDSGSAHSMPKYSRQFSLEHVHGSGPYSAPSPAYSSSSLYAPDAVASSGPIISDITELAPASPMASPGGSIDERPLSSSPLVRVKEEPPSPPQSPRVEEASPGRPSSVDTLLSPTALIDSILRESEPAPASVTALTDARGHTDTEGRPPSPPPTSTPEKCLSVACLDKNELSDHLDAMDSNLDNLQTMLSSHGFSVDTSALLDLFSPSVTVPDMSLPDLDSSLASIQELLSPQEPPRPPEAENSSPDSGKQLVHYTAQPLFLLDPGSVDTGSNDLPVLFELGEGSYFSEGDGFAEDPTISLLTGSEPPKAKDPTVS
# Sequence of ELF4 (Q99607 whole entry): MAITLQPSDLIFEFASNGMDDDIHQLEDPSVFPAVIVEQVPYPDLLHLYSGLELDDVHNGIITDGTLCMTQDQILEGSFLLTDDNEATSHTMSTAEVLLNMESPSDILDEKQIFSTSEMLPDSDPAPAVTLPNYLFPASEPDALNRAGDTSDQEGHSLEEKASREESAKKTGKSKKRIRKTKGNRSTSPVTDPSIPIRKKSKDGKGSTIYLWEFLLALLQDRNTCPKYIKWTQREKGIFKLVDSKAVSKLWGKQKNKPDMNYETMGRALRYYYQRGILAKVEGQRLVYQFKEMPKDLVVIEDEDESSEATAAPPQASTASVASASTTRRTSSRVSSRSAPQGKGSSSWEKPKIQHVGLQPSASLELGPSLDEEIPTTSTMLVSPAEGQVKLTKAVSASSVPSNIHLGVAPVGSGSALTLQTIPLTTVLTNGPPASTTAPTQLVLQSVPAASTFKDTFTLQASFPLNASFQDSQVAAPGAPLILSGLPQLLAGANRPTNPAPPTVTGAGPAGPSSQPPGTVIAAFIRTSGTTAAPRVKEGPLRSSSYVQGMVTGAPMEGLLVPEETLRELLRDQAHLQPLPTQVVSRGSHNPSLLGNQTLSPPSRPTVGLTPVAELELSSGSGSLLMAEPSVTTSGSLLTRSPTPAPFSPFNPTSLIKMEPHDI
# Sequence of ETV6 (P41212 whole entry): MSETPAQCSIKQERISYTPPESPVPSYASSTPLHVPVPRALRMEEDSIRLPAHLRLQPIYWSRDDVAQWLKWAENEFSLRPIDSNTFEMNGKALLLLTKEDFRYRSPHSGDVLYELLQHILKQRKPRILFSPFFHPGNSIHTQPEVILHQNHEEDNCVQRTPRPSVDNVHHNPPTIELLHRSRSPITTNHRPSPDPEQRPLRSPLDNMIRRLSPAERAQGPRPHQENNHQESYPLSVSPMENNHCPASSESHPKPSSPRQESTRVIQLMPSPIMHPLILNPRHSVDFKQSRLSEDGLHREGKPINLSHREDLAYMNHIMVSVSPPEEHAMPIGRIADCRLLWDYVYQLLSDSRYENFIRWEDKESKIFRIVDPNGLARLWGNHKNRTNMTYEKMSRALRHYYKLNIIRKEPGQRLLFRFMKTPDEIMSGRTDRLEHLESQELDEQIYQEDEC
# Sequence of CRX (O43186 whole entry): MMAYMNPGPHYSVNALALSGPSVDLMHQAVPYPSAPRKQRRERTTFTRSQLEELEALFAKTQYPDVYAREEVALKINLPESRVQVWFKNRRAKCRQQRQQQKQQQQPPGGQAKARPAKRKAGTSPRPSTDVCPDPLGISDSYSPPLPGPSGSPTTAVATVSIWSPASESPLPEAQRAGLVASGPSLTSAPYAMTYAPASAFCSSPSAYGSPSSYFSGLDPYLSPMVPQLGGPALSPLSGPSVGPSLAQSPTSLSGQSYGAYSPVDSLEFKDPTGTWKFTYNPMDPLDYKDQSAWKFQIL
# Sequence of ETV1 (P50549 whole entry): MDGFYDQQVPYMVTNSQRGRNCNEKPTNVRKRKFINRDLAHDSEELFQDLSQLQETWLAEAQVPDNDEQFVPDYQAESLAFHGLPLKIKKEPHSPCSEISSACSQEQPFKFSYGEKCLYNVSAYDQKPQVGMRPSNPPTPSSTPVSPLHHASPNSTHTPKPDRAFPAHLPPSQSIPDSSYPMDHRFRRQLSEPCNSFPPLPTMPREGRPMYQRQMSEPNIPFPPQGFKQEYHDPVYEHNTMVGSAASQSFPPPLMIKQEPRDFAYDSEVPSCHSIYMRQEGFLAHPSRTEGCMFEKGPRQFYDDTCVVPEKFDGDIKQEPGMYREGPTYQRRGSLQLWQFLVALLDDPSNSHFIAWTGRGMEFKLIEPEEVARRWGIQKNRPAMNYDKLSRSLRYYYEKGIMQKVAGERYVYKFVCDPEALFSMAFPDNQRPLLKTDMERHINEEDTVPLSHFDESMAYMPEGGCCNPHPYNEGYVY
# Sequence of ETV5 (P41161 whole entry): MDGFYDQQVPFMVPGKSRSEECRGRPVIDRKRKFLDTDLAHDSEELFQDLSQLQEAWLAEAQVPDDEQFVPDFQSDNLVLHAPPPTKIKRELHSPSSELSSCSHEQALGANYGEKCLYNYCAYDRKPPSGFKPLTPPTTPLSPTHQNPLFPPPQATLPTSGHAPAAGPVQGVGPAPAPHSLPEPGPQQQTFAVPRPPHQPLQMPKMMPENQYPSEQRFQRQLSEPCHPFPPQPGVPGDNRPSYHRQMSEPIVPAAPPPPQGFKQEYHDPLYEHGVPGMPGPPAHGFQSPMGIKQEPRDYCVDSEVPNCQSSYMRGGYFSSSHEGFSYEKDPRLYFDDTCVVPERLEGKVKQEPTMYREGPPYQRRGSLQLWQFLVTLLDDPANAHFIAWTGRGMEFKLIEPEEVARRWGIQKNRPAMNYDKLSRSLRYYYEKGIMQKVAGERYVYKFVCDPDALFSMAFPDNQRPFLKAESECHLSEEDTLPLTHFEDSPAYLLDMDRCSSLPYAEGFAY
sequence,measurement,setting,value
CACTCT,binding signal,[1],"1.24 fold enrichment (6-mer frequency, TF over GST control)"
same,binding signal,[2],"1.29 fold enrichment (6-mer frequency, TF over GST control)"
same,binding signal,[3],"1.24 fold enrichment (6-mer frequency, TF over GST control)"
same,binding signal,[4],"1.22 fold enrichment (6-mer frequency, TF over GST control)"
same,binding signal,[5],"1.22 fold enrichment (6-mer frequency, TF over GST control)"
same,binding signal,[6],"1.58 fold enrichment (6-mer frequency, TF over GST control)"
same,binding signal,[7],"1.37 fold enrichment (6-mer frequency, TF over GST control)"
same,binding signal,[8],"1.4 fold enrichment (6-mer frequency, TF over GST control)"
same,binding signal,[9],"1.08 fold enrichment (6-mer frequency, TF over GST control)"
same,binding signal,[10],"1.33 fold enrichment (6-mer frequency, TF over GST control)"
same,binding signal,[11],"1.37 fold enrichment (6-mer frequency, TF over GST control)"
same,binding signal,[12],"1.29 fold enrichment (6-mer frequency, TF over GST control)"
same,binding signal,[13],"1.27 fold enrichment (6-mer frequency, TF over GST control)"
same,binding signal,[14],"1.14 fold enrichment (6-mer frequency, TF over GST control)"
same,binding signal,[15],"1.19 fold enrichment (6-mer frequency, TF over GST control)"
same,binding signal,[16],"1.18 fold enrichment (6-mer frequency, TF over GST control)"
same,binding signal,[17],"1.43 fold enrichment (6-mer frequency, TF over GST control)"
same,binding signal,[18],"1.23 fold enrichment (6-mer frequency, TF over GST control)"
